Compounds without any hit were thinned out: in the full panel of roughly 79,000, 15% have a hit. Unmarked numbers belong to inactive results. The source made the active and inactive calls. No stated cut-off is given here; in the data, active means growth inhibition above about 70%; inactive means the rest.

This assay is described as follows: NCI Yeast Anticancer Drug Screen. Data for the sgs1 strain (AID 173).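 Further: 0% = growth of vehicle-only control cultures.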 To be noted: S. cerevisiae sgs1 mutant, stronger effect = higher value. The procedure: Growth inhibition of yeast strains with defined genetic alterations is measured as a screen for potential anti-cancer activity. Selected strains with alterations in DNA damage repair or cell cycle control were exposed to compounds and growth inhibition was measured relative to vehicle treated controls. The strain used in this assay is sgs1

On to `Cc1ccc(S(=O)(=O)NCCSS(=O)(=O)c2ccc(C)cc2)cc1`, for which the growth inhibition is 20% (at 1.2 µM); 21% (at 3.7 µM); 45% (at 11.0 µM); 99% (active) (at 33.0 µM); 96% (active) (at 100.0 µM).
The corresponding values for `CC(Br)C(=O)c1ccc2cc(Br)c3ccccc3c2c1` (stereo not given) are 3%, 8%, 14%, 17% and 17%.
For the compound `Cc1ccc(NN(NC(=O)OC(C)C)C(=O)OC(C)C)cc1`, the growth inhibition reads like this: (at 1.2 µM) 1%; (at 3.7 µM) 1%; (at 11.0 µM) 5%; (at 33.0 µM) 14%; (at 100.0 µM) 15%.
As for `CC/C(=C(\c1ccccc1)c1ccc(OCCN(C)C)cc1)c1ccccc1`, the growth inhibition by setting is: (at 1.2 µM) 0%; (at 3.7 µM) 1%; (at 11.0 µM) 84% (active); (at 33.0 µM) 97% (active); (at 100.0 µM) 97% (active).
For `C(=C\c1ccccc1)/COc1ccccc1C(N1CCOCC1)n1nc2ccccc2n1` (stereo not given), the growth inhibition was 23% (at 1.2 µM); 22% (at 3.7 µM); 54% (at 11.0 µM); 96% (active) (at 33.0 µM); 99% (active) (at 100.0 µM).
Turning to `COc1ccc2nc3c([N+](=O)[O-])ccc(NCCN(C)C)c3c(NCCN(C)C)c2c1`, the growth inhibition is, setting by setting: (at 1.2 µM) 3%; (at 3.7 µM) 6%; (at 11.0 µM) 2%; (at 33.0 µM) 2%; (at 100.0 µM) 2%.
Consider `COC1=CC(=O)C(C2(OC(C)C)OC(=O)C(Cl)=C2Cl)=CC1=O` (stereo not given), for which the growth inhibition (at 1.2 µM) is 2%; the growth inhibition (at 3.7 µM) was 37%; the growth inhibition (at 11.0 µM) was 99% (active); the growth inhibition (at 33.0 µM) is 99% (active); the growth inhibition (at 100.0 µM) is 99% (active).
Take `C=C1CC(Cn2cc(Br)c(=O)[nH]c2=O)(c2ccc(-c3ccccc3)cc2)OC1=O` (stereo not given): the growth inhibition by setting is: (at 1.2 µM) 8%; (at 3.7 µM) 26%; (at 11.0 µM) 37%; (at 33.0 µM) 57%; (at 100.0 µM) 93% (active).

The values above are taken from PubChem BioAssay (NCI).
